# Measured values as given in the supplement of paper PMC8728848.
# The sample as a whole holds a higher share of the strongest signals than the screen did.
# B1: Cohesin-marm-DC-ASGPR-CRD (protein)
# chain: LDITSHHHHHHDDLDAVRIKVDTVNAKPGDTVRIPVRFSGIPSKGIANCDFVYSYDPNVLEIIEIEPGDIIVDPNPDKSFDTAVYPDRKIIVFLFAEDSGTGAYAITKDGVFATIVAKVKEGAPNGLSVIKFVEVGGFANNDLVEQKTQFFDGGVNVGDTTEPATPTTPVTTPTTTDDLDAASCPINWVEHQGSCYWFSRSGKTWPEAERYCQLENTHLVVINSREEQNFVQAHLGSAYTWMGLSDPEGVWKWVDGTDYSSGFQNWKPGQPDDWQGHGLGGGEDCAHFHPDGRWNDDVCQRSYHWVCEAGLTQASQDSH
# Experiments:
# Assay in all cases: glycan array binding signal (z-score within array); higher = stronger binding
# Settings in all cases: glycan notation: IUPAC condensed, linker removed
# [1] = biological target: Fuc(a1-2)Gal(b1-3)GalNAc
# Summary of the method: (§1)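 Glycan array data came from 3228 arrays in the Consortium for Functional Glycomics database, and only arrays with an available protein sequence were kept. Glycan names were put into IUPAC-condensed notation, and columns mapping to the same glycan were averaged. The binding signal is a within-array Z-score, averaged across arrays of one protein sequence run at different concentrations or buffers and across linkers. A negative Z-score can be read as non-binding.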
# [2] = biological target: Fuc(a1-2)Gal(b1-3)[Fuc(a1-4)]GlcNAc(b1-3)[Gal(b1-4)GlcNAc(b1-6)]Gal(b1-4)Glc
# Summary of the method: as §1
# [3] = biological target: Fuc(a1-2)[Gal(a1-3)]Gal(b1-4)GlcNAc(b1-6)GalNAc
# Summary of the method: as §1
# [4] = biological target: Fuc(a1-2)[GalNAc(a1-3)]Gal(b1-3)GalNAc(a1-3)[Fuc(a1-2)]Gal(b1-4)GlcNAc
# Summary of the method: as §1
# [5] = biological target: Fuc(a1-2)[GalNAc(a1-3)]Gal(b1-3)GlcNAc
# Summary of the method: as §1
# [6] = biological target: Fuc(a1-2)[GalNAc(a1-3)]Gal(b1-3)GlcNAc(b1-6)GalNAc
# Summary of the method: as §1
# [7] = biological target: Fuc(a1-2)[GalNAc(a1-3)]Gal(b1-4)GlcNAc(b1-3)Gal(b1-4)GlcNAc
# Summary of the method: as §1
# [8] = biological target: Fuc(a1-2)[GalNAc(a1-3)]Gal(b1-4)GlcNAc(b1-3)Gal(b1-4)GlcNAc(b1-3)Gal(b1-4)GlcNAc
# Summary of the method: as §1
# [9] = biological target: Fuc(a1-2)[GalNAc(a1-3)]Gal(b1-4)GlcNAc(b1-6)GalNAc
# Summary of the method: as §1
# [10] = biological target: Fuc(a1-2)[GalNAc(a1-3)]Gal(b1-4)[Fuc(a1-3)]GlcNAc
# Summary of the method: as §1
# [11] = biological target: Gal(a1-3)Gal(b1-3)GlcNAc(b1-6)GalNAc
# Summary of the method: as §1
# [12] = biological target: Gal(a1-3)Gal(b1-4)Glc
# Summary of the method: as §1
# [13] = biological target: Gal(a1-4)GlcNAc
# Summary of the method: as §1
# [14] = biological target: Gal(b1-3)GlcNAc(b1-6)[Gal(b1-3)]GalNAc
# Summary of the method: as §1
# [15] = biological target: Gal(b1-4)Glc6S
# Summary of the method: as §1
# [16] = biological target: Gal(b1-4)GlcNAc(b1-2)Man
# Summary of the method: as §1
# [17] = biological target: Gal(b1-4)GlcNAc(b1-2)[Gal(b1-4)GlcNAc(b1-4)]Man(a1-3)[Gal(b1-4)GlcNAc(b1-2)Man(a1-6)]Man(b1-4)GlcNAc(b1-4)GlcNAc
# Summary of the method: as §1
# [18] = biological target: Gal(b1-4)GlcNAc(b1-2)[Gal(b1-4)GlcNAc(b1-4)]Man(a1-3)[GlcNAc(b1-4)][Gal(b1-4)GlcNAc(b1-2)[Gal(b1-4)GlcNAc(b1-6)]Man(a1-6)]Man(b1-4)GlcNAc(b1-4)GlcNAc
# Summary of the method: as §1
# [19] = biological target: Gal(b1-4)GlcNAc(b1-3)Gal(b1-4)GlcNAc(b1-3)Gal(b1-4)GlcNAc(b1-2)Man(a1-3)[Gal(b1-4)GlcNAc(b1-3)Gal(b1-4)GlcNAc(b1-3)Gal(b1-4)GlcNAc(b1-2)Man(a1-6)]Man(b1-4)GlcNAc(b1-4)[Fuc(a1-6)]GlcNAc
# Summary of the method: as §1
# [20] = biological target: Gal(b1-4)GlcNAc(b1-6)[Gal(b1-4)GlcNAc(b1-3)]GalNAc
# Summary of the method: as §1
# [21] = biological target: Gal3S(b1-4)[Fuc(a1-3)]GlcNAc6S
# Summary of the method: as §1
# [22] = biological target: Gal3S4S(b1-4)GlcNAc
# Summary of the method: as §1
# [23] = biological target: GalNAc3S(b1-4)GlcNAc
# Summary of the method: as §1
# [24] = biological target: GalNAc6S(b1-4)GlcNAc
# Summary of the method: as §1
# [25] = biological target: GlcNAc(b1-2)Man(a1-3)[GlcNAc(b1-2)Man(a1-6)]Man(b1-4)GlcNAc(b1-4)GlcNAc
# Summary of the method: as §1
# [26] = biological target: GlcNAc(b1-6)GalNAc
# Summary of the method: as §1
# [27] = biological target: Kdn(a2-3)Gal(b1-3)GalNAc
# Summary of the method: as §1
# [28] = biological target: Man(a1-2)Man(a1-3)[Man(a1-2)Man(a1-6)]Man
# Summary of the method: as §1
# [29] = biological target: Man(a1-3)[Man(a1-6)]Man(a1-6)[Man(a1-3)]Man(b1-4)GlcNAc(b1-4)GlcNAc
# Summary of the method: as §1
# [30] = biological target: Neu5Ac(a2-3)Gal(b1-3)GlcNAc(b1-3)Gal(b1-3)GlcNAc
# Summary of the method: as §1
# [31] = biological target: Neu5Ac(a2-3)Gal(b1-3)GlcNAc(b1-4)Gal(b1-4)Glc
# Summary of the method: as §1
# [32] = biological target: Neu5Ac(a2-3)Gal(b1-4)GlcNAc(b1-2)Man(a1-3)[GlcNAc(b1-4)][Neu5Ac(a2-3)Gal(b1-4)GlcNAc(b1-2)Man(a1-6)]Man(b1-4)GlcNAc(b1-4)GlcNAc
# Summary of the method: as §1
# [33] = biological target: Neu5Ac(a2-3)Gal(b1-4)GlcNAc(b1-2)Man(a1-3)[Neu5Ac(a2-3)Gal(b1-4)GlcNAc(b1-2)Man(a1-6)]Man(b1-4)GlcNAc(b1-4)[Fuc(a1-6)]GlcNAc
# Summary of the method: as §1
# [34] = biological target: Neu5Ac(a2-3)Gal(b1-4)GlcNAc(b1-2)[Neu5Ac(a2-3)Gal(b1-4)GlcNAc(b1-6)]Man(a1-6)[Neu5Ac(a2-3)Gal(b1-4)GlcNAc(b1-2)Man(a1-3)]Man(b1-4)GlcNAc(b1-4)GlcNAc
# Summary of the method: as §1
# [35] = biological target: Neu5Ac(a2-3)Gal(b1-4)[Fuc(a1-3)]GlcNAc(b1-3)Gal(b1-4)GlcNAc
# Summary of the method: as §1
# [36] = biological target: Neu5Ac(a2-3)Gal6S(b1-4)GlcNAc
# Summary of the method: as §1
# [37] = biological target: Neu5Ac(a2-3)GalNAc
# Summary of the method: as §1
# [38] = biological target: Neu5Ac(a2-6)Gal(b1-4)Glc
# Summary of the method: as §1
# [39] = biological target: Neu5Ac(a2-6)Gal(b1-4)GlcNAc(b1-2)Man(a1-6)Man(b1-4)GlcNAc(b1-4)GlcNAc
# Summary of the method: as §1
# [40] = biological target: Neu5Ac(a2-6)Gal(b1-4)GlcNAc(b1-2)[Neu5Ac(a2-6)Gal(b1-4)GlcNAc(b1-4)]Man(a1-3)[GlcNAc(b1-4)][Neu5Ac(a2-6)Gal(b1-4)GlcNAc(b1-4)Man(a1-6)]Man(b1-4)GlcNAc(b1-4)GlcNAc
# Summary of the method: as §1
# [41] = biological target: Neu5Ac(a2-6)Gal(b1-4)GlcNAc(b1-3)Gal(b1-4)GlcNAc
# Summary of the method: as §1
# [42] = biological target: Neu5Ac(a2-6)Gal(b1-4)GlcNAc(b1-3)Gal(b1-4)GlcNAc(b1-3)GalNAc
# Summary of the method: as §1
# [43] = biological target: Neu5Ac(a2-6)GalNAc
# Summary of the method: as §1
# [44] = biological target: Neu5Ac(a2-8)Neu5Ac(a2-8)Neu5Ac(a2-8)Neu5Ac(a2-3)[GalNAc(b1-4)]Gal(b1-4)Glc
# Summary of the method: as §1
# [45] = biological target: Neu5Ac9Ac(a2-3)Gal(b1-4)GlcNAc
# Summary of the method: as §1
# [46] = biological target: Neu5Gc(a2-8)Neu5Gc(a2-6)Gal(b1-4)GlcNAc
# Summary of the method: as §1
binder,measurement,setting,value
B1,glycan array binding signal (z-score),[1],-0.443
same,glycan array binding signal (z-score),[2],-0.444
same,glycan array binding signal (z-score),[3],-0.449
same,glycan array binding signal (z-score),[4],3.71
same,glycan array binding signal (z-score),[5],2.96
same,glycan array binding signal (z-score),[6],2.04
same,glycan array binding signal (z-score),[7],2.91
same,glycan array binding signal (z-score),[8],2.99
same,glycan array binding signal (z-score),[9],2.6
same,glycan array binding signal (z-score),[10],3.78
same,glycan array binding signal (z-score),[11],2.92
same,glycan array binding signal (z-score),[12],-0.398
same,glycan array binding signal (z-score),[13],-0.402
same,glycan array binding signal (z-score),[14],-0.041
same,glycan array binding signal (z-score),[15],-0.377
same,glycan array binding signal (z-score),[16],3.13
same,glycan array binding signal (z-score),[17],-0.44
same,glycan array binding signal (z-score),[18],-0.305
same,glycan array binding signal (z-score),[19],-0.304
same,glycan array binding signal (z-score),[20],-0.405
same,glycan array binding signal (z-score),[21],-0.069
same,glycan array binding signal (z-score),[22],-0.425
same,glycan array binding signal (z-score),[23],-0.449
same,glycan array binding signal (z-score),[24],3
same,glycan array binding signal (z-score),[25],-0.449
same,glycan array binding signal (z-score),[26],2.94
same,glycan array binding signal (z-score),[27],-0.362
same,glycan array binding signal (z-score),[28],-0.447
same,glycan array binding signal (z-score),[29],-0.452
same,glycan array binding signal (z-score),[30],-0.433
same,glycan array binding signal (z-score),[31],-0.449
same,glycan array binding signal (z-score),[32],-0.448
same,glycan array binding signal (z-score),[33],-0.449
same,glycan array binding signal (z-score),[34],-0.331
same,glycan array binding signal (z-score),[35],-0.388
same,glycan array binding signal (z-score),[36],-0.447
same,glycan array binding signal (z-score),[37],-0.435
same,glycan array binding signal (z-score),[38],-0.421
same,glycan array binding signal (z-score),[39],-0.446
same,glycan array binding signal (z-score),[40],-0.368
same,glycan array binding signal (z-score),[41],-0.46
same,glycan array binding signal (z-score),[42],-0.378
same,glycan array binding signal (z-score),[43],3.16
same,glycan array binding signal (z-score),[44],3.12
same,glycan array binding signal (z-score),[45],-0.447
same,glycan array binding signal (z-score),[46],-0.447
